The full list was thinned out, with hits kept by preference.
Pf apPOL block = Pf-apPOL DNA polymerase inhibition | Recombinant Pf-apPOL, molecular beacon fluorescence, 1.5 h | inhibition, % at 10 µM | 210,000 tested, 0.25% active
mHTT-CaM PPI inh = inhibitors of human mutant huntingtin-calmodulin interaction. 190,000 tested, 3.6% active. inhibition, % at 15 µM. AlphaScreen His-mHTT/GST-CaM binding, luminescence;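 also: 0% = both proteins with DMSO and 100% = one protein alone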
The depositor's hits bear a star; / = no result given. Rule as the data show it: active = inhibition above about 50%; inactive = the rest.

SMILES	Pf apPOL block	mHTT-CaM PPI inh
O=C1CCC(=O)N1c1ccc(Nc2ccc3c(c2)CCC3)c([N+](=O)[O-])c1	-14	74*
COc1cc(/C=C(\C#N)c2nc3ccccc3[nH]2)cc(OC)c1O	-1	43
NC(=O)c1c(NC(NC(=O)c2cccs2)C(=O)c2ccccc2)sc2c1CCCC2 (stereo unspecified)	3	32
Cn1c(=O)c(N2CCN(C(=O)COc3ccc(Cl)cc3)CC2)nc2ccncc21	6	20
CCCN1CCN(c2ncc3c(n2)CCN(Cc2ccc(Br)s2)C3)CC1	-3	42
O=C(c1ccc(N2CCNC(c3ccccc3)C2)nc1)N1CCc2ccccc2C1 (stereo unspecified)	-6	71*
NC(=S)NN=C1c2ccccc2-c2ccccc21	/	55*
CCCCNC(=O)C1CC(=O)N(CCc2ccccc2)C1 (stereo unspecified)	-1	-4
N#Cc1cccc(NC(=O)c2ccncc2)c1	-7	/
Cc1ccccc1NC(=O)c1cc2n(n1)CCCN(Cc1cccc(F)c1)C2=O	-2	6
OC(c1ccccn1)C1CCN(Cc2ccc(F)cc2F)CC1 (stereo unspecified)	-9	3
COc1cc(-c2c(C#N)c(N)nc3sc(C(N)=O)c(N)c23)cc(OC)c1OC	-5	65*
CCCNC(=O)NCCC1CCN(S(=O)(=O)c2ccc(C)cc2)CC1	-3	37
Clc1nc(C(Cl)(Cl)Cl)nc2ccccc12	2	100*
CCOC(=O)N1CCC2(CC1)N=C(c1cc(Cl)ccc1O)CC(c1ccccc1O)N2 (stereo unspecified)	-2	100*
CCOc1ccc(Nc2c3ccccc3nc3ccccc23)cc1	-6	63*
COc1ccc(NC(=O)c2csc(-c3ccc(C)n3C)n2)cc1	-3	62*
O=C(c1ccc(Cl)c(Cl)c1)N1CCN(c2ccc([N+](=O)[O-])c3cccnc23)CC1	1	8
CCSc1nccc(=O)[nH]1	6	-9
CSc1cccc(NC(=O)C(=O)NCCC2=CCCCC2)c1	-6	-14
CCOC(=O)c1cccc(NC(=O)N2CC3CCCN3c3ccccc32)c1 (stereo unspecified)	0	78*
Cc1cccnc1Nc1nc(-c2ccc(O)cc2O)cs1	-14	100*
CCC(C)NC(=O)c1nc2ccccc2n(C)c1=O (stereo unspecified)	-1	2
Cc1ccc(CNC(=O)c2c(C)oc3ccn(C)c(=O)c23)cc1	0	-11
COc1ccc(/C=C2\SC(=O)N(CN3CCCCC3)C2=O)c(OC)c1	-9	6
SMILES	Pf apPOL block	mHTT-CaM PPI inh
CC1=C(C#N)C(c2ccc(O)cc2)C2=C(CC(c3ccc(Cl)cc3)CC2=O)N1 (stereo unspecified)	2	13
CCCn1ccc2sc(C)c(C(=O)N3CCCC3)c2c1=O	3	6
O=C(CCc1cc2ccccc2[nH]c1=O)N1CCCCC1	-3	-7
COc1cccc(CN2CCc3nc(Nc4cc(OC)ccc4OC)ncc3C2)c1	-5	15
COc1cc(CN2CCCCCC2)cc(I)c1O	-1	-6
Cc1ccc(CCNC(=O)CN(C)S(=O)(=O)c2ccc3[nH]c4c(c3c2)CCCC4)cc1	-3	59*
CCn1c(C(=O)NCc2ccccc2F)cc2sc(C)cc21	-4	30
COc1ccccc1CNS(=O)(=O)c1ccc(F)c(C(=O)Nc2ccc(F)c(F)c2)c1	1	-1
CN(C)C(=O)c1cc2c(s1)CCC(C(=O)NCc1ccc(N3CCCCC3)cc1)C2 (stereo unspecified)	-5	-1
COc1ccc(C2C(C#N)=C(N)Oc3n[nH]c(-c4cccs4)c32)c(OC)c1OC (stereo unspecified)	2	15
CCC/C=C/c1ccc(CN2C(C(C)C)C(=O)N(Cc3cn(Cc4ccco4)nn3)CCS2(=O)=O)cc1 (stereo unspecified)	-1	57*
CC(=O)N1c2ccccc2NC2=C(C(=O)CC(c3ccc(Cl)c(Cl)c3)C2)C1c1cccnc1 (stereo unspecified)	-7	83*
Cc1cc(NC(=O)c2cccnc2)c2cc(F)cc(F)c2n1	4	-12
Cc1ccccc1NC(=O)N1CCC2(CC1)Nc1cc(F)ccc1-n1cccc12	-5	35
CC(=O)N1CCc2[nH]c3ccc(C(=O)N4CCOCC4)cc3c2C1	-1	36
CCCOc1ccc(/C=C2/C(=O)ON=C2C)cc1Cl	9	58*
Cc1c(C2CCN(C(=O)c3ccc(F)cc3)CC2)noc1N	-2	13
CCSC1=C(C#N)C2(CCCC2)C(C#N)=C(N)N1	2	2
Cn1c(=O)[nH]c(=O)c2c1nc(N1CCOCC1)n2CC(O)COc1ccc(Cl)cc1Cl (stereo unspecified)	-5	-3
CC(C)(C)c1[nH]nc2c1C(c1ccc(F)cc1)C(C#N)=C(N)O2 (stereo unspecified)	-2	1
COc1ccc(-c2cc(C(=O)N3CCCC3c3c(C)noc3C)no2)cc1OC (stereo unspecified)	-5	14
CN1CCN(C(=O)c2ccc(N3CCNC(c4ccccc4)C3)nc2)CC1 (stereo unspecified)	-3	-4
Cc1ccccc1-n1[nH]c(C)c(C=Nc2ccc([N+](=O)[O-])cc2)c1=O	4	11
O=C1N=C(c2ccccc2)S/C1=C/c1ccc2c(c1)OCO2	1	-3
COc1cccc(C(=O)Nc2c3c(nn2-c2cccc(C)c2)CSC3)c1	-80	53*
SMILES	Pf apPOL block	mHTT-CaM PPI inh
Nc1nc2n(n1)C(c1cccs1)CC(c1ccc(Cl)c(Cl)c1)N2 (stereo unspecified)	-8	84*
O=C(c1ccsc1)N1CCC(c2nncn2Cc2ccccc2)CC1	-4	1
Cc1ccccc1-n1[nH]c(C)c(C=Nc2ccc(O)cc2)c1=O	6	17
COc1ccc(CNc2cccc(N(C)C)c2)cc1	-3	96*
Cc1ccc(C)c(NC(=O)Cn2nnc(-c3ccccc3Cl)n2)c1	-8	1
O=C1OC(c2ccccc2F)=N/C1=C\c1cccc(F)c1	-2	-3
Cc1cc(C)cc(-n2cc(-c3ccc4c(c3)OCO4)[nH]c2=O)c1	11	39
COc1ccc(-c2[nH]ncc2-c2cnn(-c3ccccc3)c2)c(O)c1C	3	17
O=C(NC(NCCc1ccccc1)C(Cl)(Cl)Cl)c1ccco1 (stereo unspecified)	-1	-10
CCOC(=O)COc1ccc2c(c1)OC(=Cc1ccccc1OC)C2=O	5	0
CCC[C@H]1[C@@H](NC(=O)c2ccc(Cl)c(C(F)(F)F)c2)CC[C@@]23CCCN2C(=O)CCC[C@@H]13	3	96*
O=C(Cc1ccc(NC(=O)c2ccc(F)cc2Cl)cc1)NC1CC1	-6	-18
COC(=O)COc1ccc2cc(-c3ccc(OC)cc3OC)c(=O)oc2c1	-3	-7
CC1=NN(c2ccccc2)C(=O)/C1=C/c1ccc(N2CCOCC2)cc1	7	78*
CCn1cnc2ccc(-c3noc(Cc4ccccc4Cl)n3)cc21	-1	7
COc1cc(/C=C2\C(C)=C([N+](=O)[O-])CS2(=O)=O)ccc1O	-1	87*
Cc1nc2c(C(=O)NCCc3ccccc3)cnn2c(C)c1Cc1cccc(Cl)c1	-8	78*
CCOc1ccccc1CNC(=O)C1CCc2sc(C(=O)N(C)C)cc2C1 (stereo unspecified)	-6	9
COc1ccc(CNC(=O)c2ccnc(N3CCNC(c4ccccc4)C3)c2)c(OC)c1 (stereo unspecified)	-1	47
Cc1nc(-n2c(C)ccc2C)sc1C(=O)NC1CC1	-6	3
c1ccc(-n2ncc3c2-c2[nH]c4ccccc4c2CC3)cc1	-5	93*
Cc1ccc([N+](=O)[O-])c2c1NC(c1ccc(Br)cc1)C1CC=CC21 (stereo unspecified)	4	97*

Bioassay records: PubChem, University of Kansas High Throughput Screening Laboratory
